From the supplement of paper PMC4466140

Legend:
Assay in all cases: SPOT peptide array binding signal intensity (averaged, normalized) (arbitrary units (background-subtracted, floor 0; scale differs between SH3 domains)); higher = stronger binding of the SH3 domain to the peptide
[1] = molecular target: AgAbp1
Method in brief: (§1)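 Binding signal refers to normalized, background-subtracted spot intensity averaged over replicates, expressed in arbitrary units that differ between domains. GST-fused SH3 domains from four yeast species were incubated at 10 μg/ml overnight at 4°C on cellulose membranes of synthetic 15-mer peptides with cysteines replaced by serines. Bound protein was detected with anti-GST antibody, an HRP anti-mouse secondary and luminol, and quantified with Genespotter.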

[2] = molecular target: AgBbc1
Method in brief: as §1

[3] = molecular target: AgBem1-D1
Method in brief: as §1

[4] = molecular target: AgBzz1-D1
Method in brief: as §1

[5] = molecular target: AgBzz1-D2
Method in brief: as §1

[6] = molecular target: AgCyk3
Method in brief: as §1

[7] = molecular target: AgFus1
Method in brief: as §1

[8] = molecular target: AgHof1
Method in brief: as §1

[9] = molecular target: AgHse1
Method in brief: as §1

[10] = molecular target: AgLsb1
Method in brief: as §1

[11] = molecular target: AgLsb4
Method in brief: as §1

[12] = molecular target: AgMyo5
Method in brief: as §1

[13] = molecular target: AgNbp2
Method in brief: as §1

[14] = molecular target: AgRvs167
Method in brief: as §1

[15] = molecular target: AgSho1
Method in brief: as §1

[16] = molecular target: AgSla1-D1-D2
Method in brief: as §1

[17] = molecular target: AgSla1-D3
Method in brief: as §1

[18] = molecular target: CaAbp1-D1
Method in brief: as §1

[19] = molecular target: CaAbp1-D2
Method in brief: as §1

[20] = molecular target: CaBbc1
Method in brief: as §1

[21] = molecular target: CaBem1-D1
Method in brief: as §1

[22] = molecular target: CaBzz1-D1
Method in brief: as §1

[23] = molecular target: CaBzz1-D2
Method in brief: as §1

[24] = molecular target: CaCyk3
Method in brief: as §1

[25] = molecular target: CaFus1
Method in brief: as §1

[26] = molecular target: CaHof1
Method in brief: as §1

[27] = molecular target: CaHse1
Method in brief: as §1

[28] = molecular target: CaLsb1
Method in brief: as §1

[29] = molecular target: CaLsb4
Method in brief: as §1

[30] = molecular target: CaMyo5
Method in brief: as §1

[31] = molecular target: CaNbp2
Method in brief: as §1

[32] = molecular target: CaRvs167
Method in brief: as §1

[33] = molecular target: CaRvs167-3
Method in brief: as §1

[34] = molecular target: CaSho1
Method in brief: as §1

[35] = molecular target: CaSla1-D1-D2
Method in brief: as §1

[36] = molecular target: CaSla1-D3
Method in brief: as §1

[37] = molecular target: ScAbp1
Method in brief: as §1

[38] = molecular target: ScBbc1
Method in brief: as §1

[39] = molecular target: ScBem1-D1
Method in brief: as §1

[40] = molecular target: ScBzz1-D1
Method in brief: as §1

[41] = molecular target: ScBzz1-D2
Method in brief: as §1

[42] = molecular target: ScCyk3
Method in brief: as §1

[43] = molecular target: ScFus1
Method in brief: as §1

[44] = molecular target: ScHof1
Method in brief: as §1

[45] = molecular target: ScHse1
Method in brief: as §1

[46] = molecular target: ScLsb1
Method in brief: as §1

[47] = molecular target: ScLsb2
Method in brief: as §1

[48] = molecular target: ScLsb3
Method in brief: as §1

[49] = molecular target: ScLsb4
Method in brief: as §1

[50] = molecular target: ScMyo3
Method in brief: as §1

[51] = molecular target: ScMyo5
Method in brief: as §1

[52] = molecular target: ScNbp2
Method in brief: as §1

[53] = molecular target: ScPex13
Method in brief: as §1

[54] = molecular target: ScRvs167
Method in brief: as §1

[55] = molecular target: ScSho1
Method in brief: as §1

[56] = molecular target: ScSla1-D1-D2
Method in brief: as §1

[57] = molecular target: ScSla1-D3
Method in brief: as §1

[58] = molecular target: SpAbp1-D1
Method in brief: as §1

[59] = molecular target: SpBbc1
Method in brief: as §1

[60] = molecular target: SpBzz1-D1
Method in brief: as §1

[61] = molecular target: SpBzz1-D2
Method in brief: as §1

[62] = molecular target: SpCyk3
Method in brief: as §1

[63] = molecular target: SpHof1
Method in brief: as §1

[64] = molecular target: SpHof1-2
Method in brief: as §1

[65] = molecular target: SpHof1-3
Method in brief: as §1

[66] = molecular target: SpHse1
Method in brief: as §1

[67] = molecular target: SpLsb1
Method in brief: as §1

[68] = molecular target: SpLsb4
Method in brief: as §1

[69] = molecular target: SpMyo1
Method in brief: as §1

[70] = molecular target: SpNbp2
Method in brief: as §1

[71] = molecular target: SpPex13
Method in brief: as §1

[72] = molecular target: SpRvs167
Method in brief: as §1

[73] = molecular target: SpSla1-D1-D2
Method in brief: as §1

[74] = molecular target: SpSla1-D3
Method in brief: as §1

## NPTKSPPPPPSPSTM
[1]
  SPOT peptide array binding signal intensity: ≤ 0
[2]
  SPOT peptide array binding signal intensity: ≤ 0
[3]
  SPOT peptide array binding signal intensity: 26
[4]
  SPOT peptide array binding signal intensity: 126
[5]
  SPOT peptide array binding signal intensity: 63.5
[6]
  SPOT peptide array binding signal intensity: ≤ 0
[7]
  SPOT peptide array binding signal intensity: ≤ 0
[8]
  SPOT peptide array binding signal intensity: 7
[9]
  SPOT peptide array binding signal intensity: 16
[10]
  SPOT peptide array binding signal intensity: 1.25
[11]
  SPOT peptide array binding signal intensity: ≤ 0
[12]
  SPOT peptide array binding signal intensity: 232
[13]
  SPOT peptide array binding signal intensity: ≤ 0
[14]
  SPOT peptide array binding signal intensity: ≤ 0
[15]
  SPOT peptide array binding signal intensity: ≤ 0
[16]
  SPOT peptide array binding signal intensity: ≤ 0
[17]
  SPOT peptide array binding signal intensity: 128
[18]
  SPOT peptide array binding signal intensity: 7
[19]
  SPOT peptide array binding signal intensity: ≤ 0
[20]
  SPOT peptide array binding signal intensity: ≤ 0
[21]
  SPOT peptide array binding signal intensity: 5
[22]
  SPOT peptide array binding signal intensity: 3240
[23]
  SPOT peptide array binding signal intensity: 1620
[24]
  SPOT peptide array binding signal intensity: 7.5
[25]
  SPOT peptide array binding signal intensity: 60
[26]
  SPOT peptide array binding signal intensity: ≤ 0
[27]
  SPOT peptide array binding signal intensity: 4
[28]
  SPOT peptide array binding signal intensity: 0.5
[29]
  SPOT peptide array binding signal intensity: ≤ 0
[30]
  SPOT peptide array binding signal intensity: 48
[31]
  SPOT peptide array binding signal intensity: 45
[32]
  SPOT peptide array binding signal intensity: 0.667
[33]
  SPOT peptide array binding signal intensity: 1
[34]
  SPOT peptide array binding signal intensity: 10.5
[35]
  SPOT peptide array binding signal intensity: 49
[36]
  SPOT peptide array binding signal intensity: 30
[37]
  SPOT peptide array binding signal intensity: ≤ 0
[38]
  SPOT peptide array binding signal intensity: ≤ 0
[39]
  SPOT peptide array binding signal intensity: ≤ 0
[40]
  SPOT peptide array binding signal intensity: 274
[41]
  SPOT peptide array binding signal intensity: 22
[42]
  SPOT peptide array binding signal intensity: ≤ 0
[43]
  SPOT peptide array binding signal intensity: ≤ 0
[44]
  SPOT peptide array binding signal intensity: 1
[45]
  SPOT peptide array binding signal intensity: 21.5
[46]
  SPOT peptide array binding signal intensity: ≤ 0
[47]
  SPOT peptide array binding signal intensity: ≤ 0
[48]
  SPOT peptide array binding signal intensity: ≤ 0
[49]
  SPOT peptide array binding signal intensity: ≤ 0
[50]
  SPOT peptide array binding signal intensity: 771
[51]
  SPOT peptide array binding signal intensity: 343
[52]
  SPOT peptide array binding signal intensity: 47.5
[53]
  SPOT peptide array binding signal intensity: 80
[54]
  SPOT peptide array binding signal intensity: ≤ 0
[55]
  SPOT peptide array binding signal intensity: 18
[56]
  SPOT peptide array binding signal intensity: ≤ 0
[57]
  SPOT peptide array binding signal intensity: 11.5
[58]
  SPOT peptide array binding signal intensity: ≤ 0
[59]
  SPOT peptide array binding signal intensity: ≤ 0
[60]
  SPOT peptide array binding signal intensity: 548
[61]
  SPOT peptide array binding signal intensity: 7.25
[62]
  SPOT peptide array binding signal intensity: 4
[63]
  SPOT peptide array binding signal intensity: 1.25
[64]
  SPOT peptide array binding signal intensity: 4
[65]
  SPOT peptide array binding signal intensity: 0.5
[66]
  SPOT peptide array binding signal intensity: 94
[67]
  SPOT peptide array binding signal intensity: 1
[68]
  SPOT peptide array binding signal intensity: ≤ 0
[69]
  SPOT peptide array binding signal intensity: 468
[70]
  SPOT peptide array binding signal intensity: ≤ 0
[71]
  SPOT peptide array binding signal intensity: ≤ 0
[72]
  SPOT peptide array binding signal intensity: 2
[73]
  SPOT peptide array binding signal intensity: ≤ 0
[74]
  SPOT peptide array binding signal intensity: ≤ 0
